Experimental data reported in PubChem BioAssay (Tox21).
Results filed as inconclusive are left out. The source made the active and inactive calls. Unless noted, calls come from the whole dose curve; as a rule, active = well fitted curve in the direction sought with a large enough effect in the repeat runs; inconclusive = weak or mixed curves; inactive = flat fitted curve, though single readings scatter.

Legend:
[1] = qHTS assay to test for compound auto fluorescence at 535 nm (green) in HEK293 cells (AID 720680)
[2] = qHTS assay to test for compound auto fluorescence at 460 nm (blue) in HEK293 cell free culture (AID 720681)
Outline: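 Test compounds were pinned into cell-free culture medium (DMEM with 10% FBS) and fluorescence was read directly at Ex/Em 405/460 nm. Signals were expressed as fluorescence equivalents of triamterene, with DMSO vehicle as control.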

[3] = qHTS assay to test for compound auto fluorescence at 535 nm (green) in HEK293 cell free culture (AID 720682)
Outline: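 Read-out: 485/535 nm fluorescence intensity, calibrated against fluorescein. Medium only (DMEM + 10% FBS, no cells); test compound or DMSO vehicle added by pintool before plate reading.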

[4] = qHTS assay to test for compound auto fluorescence at 590 nm (red) in HEK293 cell free culture (AID 720683)
Outline: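 Tox21 10K library compounds were pinned into cell-free DMEM with 10% FBS and fluorescence was read at excitation 540 nm. Activity is expressed as Rose Bengal sodium equivalency.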

[5] = qHTS assay to test for compound auto fluorescence at 590 nm (red) in HepG2 cell free culture (AID 720684)
Outline: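 Red fluorescence (540 nm excitation, 590 nm emission) was measured after compound transfer into cell-free MEM supplemented with 10% FBS. Values are equivalencies against Rose Bengal sodium.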

[6] = qHTS assay to test for compound auto fluorescence at 460 nm (blue) in HepG2 cell free culture (AID 720685)
Outline: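 Compound (23 nL) or DMSO pinned into cell-free MEM with 10% FBS; blue fluorescence read at 405/460 nm excitation/emission, expressed as auto-fluorescence equivalency to triamterene.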

[7] = qHTS assay to test for compound auto fluorescence at 535 nm (green) in HepG2 cell free culture (AID 720686)
[8] = qHTS assay to test for compound auto fluorescence at 460 nm (blue) in HepG2 cells (AID 720687)
Outline: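 Cells (2,000/well in MEM with 10% FBS) attached overnight at 37 C, then were exposed to compound or DMSO for 1 hr at 37 C, 5% CO2. Fluorescence read at Ex/Em 405/460 nm, expressed as triamterene-equivalent signal.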

[9] = target: Glucocorticoid receptor (Homo sapiens) (UniProt P04150); test: qHTS assay to identify small molecule agonists of the glucocorticoid receptor (GR) signaling pathway (AID 720691; active = well fitted activation curve with a large enough effect in the signal ratio in the repeat runs, not every such curve was filed as active; the % refers to the signal ratio)
Sequence of Glucocorticoid receptor (Homo sapiens) (P04150 whole entry, looked up): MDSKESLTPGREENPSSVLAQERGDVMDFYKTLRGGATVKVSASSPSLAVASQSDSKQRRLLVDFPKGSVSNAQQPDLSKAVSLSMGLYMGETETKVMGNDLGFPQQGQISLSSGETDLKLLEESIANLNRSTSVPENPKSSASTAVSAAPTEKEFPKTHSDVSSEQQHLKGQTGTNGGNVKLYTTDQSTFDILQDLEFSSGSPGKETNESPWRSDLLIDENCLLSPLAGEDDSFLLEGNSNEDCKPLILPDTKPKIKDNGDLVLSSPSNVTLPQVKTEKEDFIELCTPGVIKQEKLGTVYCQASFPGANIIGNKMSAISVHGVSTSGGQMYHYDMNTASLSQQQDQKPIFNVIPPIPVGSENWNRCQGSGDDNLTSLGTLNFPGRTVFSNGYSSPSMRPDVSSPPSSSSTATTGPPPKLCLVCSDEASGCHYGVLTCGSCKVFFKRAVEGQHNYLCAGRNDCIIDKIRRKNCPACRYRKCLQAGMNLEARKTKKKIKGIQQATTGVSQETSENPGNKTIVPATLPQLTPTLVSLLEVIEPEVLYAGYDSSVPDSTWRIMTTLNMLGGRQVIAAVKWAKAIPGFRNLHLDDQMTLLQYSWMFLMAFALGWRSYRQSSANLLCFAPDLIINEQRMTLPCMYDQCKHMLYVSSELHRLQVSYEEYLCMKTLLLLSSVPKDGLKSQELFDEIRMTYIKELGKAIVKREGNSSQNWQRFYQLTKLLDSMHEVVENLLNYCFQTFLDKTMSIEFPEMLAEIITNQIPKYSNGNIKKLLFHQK
Outline: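 Fluorescence intensity from LiveBLAzer B/G FRET substrate (2 h, room temperature) reports beta-lactamase expression driven by the glucocorticoid response element in GR-bla HeLa cells after 18 h compound exposure at 37 C.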

Measured: Potency

CCOC(=O)OC1=C(c2cc(C)ccc2C)C(=O)NC12CCC(OC)CC2 (centres undefined)
inactive: all assays above

CC(=O)c1cc(C(C)(C)C)cc2c1CCC2(C)C
inactive: all assays above

CNC(C)Cc1ccc2c(c1)OCO2 (centres undefined)
not listed: [9]
inactive: all other assays above

COc1ccc(N)cc1N
inactive: all assays above

Fc1ccc(Oc2ccnc3cc(Cl)cc(Cl)c23)cc1
inactive: all assays above

CC(=O)/C=C/c1ccc2c(c1)OCO2
inactive: all assays above

[Cl][Sb]([Cl])[Cl]
not listed: [9]
inactive: all other assays above

O=[N+]([O-])c1c2ccccc2cc2ccccc12
inactive: all assays above

COc1cccc(C(=O)CCN[C@@H](C)[C@H](O)c2ccccc2)c1
inactive: all assays above

Nc1ccc(Sc2ccc(N)cc2)cc1
inactive: all assays above

BrCBr
inactive: all assays above

N#CC(Cl)Cl
not listed: [9]
inactive: all other assays above

CC(C)[C@H](C(=O)OC(C#N)c1cccc(Oc2ccccc2)c1)c1ccc(OC(F)F)cc1 (some centres undefined)
not listed: [9]
inactive: all other assays above

C=CCC1=C(C)C(OC(=O)C2C(C=C(C)C)C2(C)C)CC1=O (centres undefined)
inactive: all assays above

CC(C)C1CCC(Cc2ccc(Cl)cc2)C1(O)Cn1cncn1 (centres undefined)
not listed: [9]
inactive: all other assays above

O=S(=O)(c1ccc(Cl)cc1)c1ccc(Cl)cc1
inactive: all assays above

CCOC(=O)CC(=O)CCl
inactive: all assays above

CN(C)CCc1c[nH]c2ccc(O)cc12
inactive: all assays above

Cc1cc(C(F)(C(F)(F)F)C(F)(F)F)ccc1NC(=O)c1cccc(I)c1C(=O)NC(C)(C)CS(C)(=O)=O
inactive: all assays above

[CH3][Hg][Cl]
not listed: [9]
inactive: all other assays above

CCN
inactive: all assays above

O=c1[nH]c2ccccc2n1CCCN1CCC(n2c(=O)[nH]c3cc(Cl)ccc32)CC1
inactive: all assays above

O=C(CCl)Nc1ccccc1
not listed: [9]
inactive: all other assays above

Cc1cc(C)c(C2=C(OC(=O)CC(C)(C)C)C3(CCCC3)OC2=O)c(C)c1
inactive: all assays above
